The panel holds about 83,000 compounds, 20% with a hit somewhere; the sample as a whole holds those more often.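 48-hour exposure, single concentration, 96-well plates; percent growth endpoint where 0 means no net growth. Active: below 10.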 A number with no mark means an inactive call. Active and inactive are the calls of the source.

The text below walks through data of PubChem BioAssay (NCI).

For the experiment, the system named is HT29 colon. Nature of the experiment: NCI-60 one-dose screen, 48 h (100 = growth as untreated, 0 = no growth, -100 = all killed). To be noted: 10 µM unless noted. The method, then: Growth inhibition of the HT29 human tumor cell line is measured as a screen for anti-cancer activity. Cells are grown in 96 well plates and exposed to the test compound for 48 hours. Compounds are tested at a single concentration, which is 10^-5 M for most compounds. The reported endpoint is percent growth (GI% or GIPRCNT), where numbers from 0 - 100% represent growth inhibition, and numbers from -100% - 0 represent cell death. For example, a value of 40 represents 60% growth inhibition. A value of 0 means no net growth occurred over the course of the experiment. A value of -40 indicates 40% of cells at the beginning of the experiment died by the end of the experiment. A value of -100 means all cells are dead at the end of the experiment.
NCI-60 Human Tumor Cell Lines Screen was performed using the standard one-dose NCI protocol, which is described in more detail at https://dtp.cancer.gov/discovery_development/nci-60/default.htm.
Compounds with GIPRCNT values below 10 were considered active. Activity score was based on GIPRCNT using the following formula: […]
Score is 0 for GIPRCNT values of 100 or above, 50 for GIPRCNT values of 0, and 100 for GIPRCNT values of -100.
`CCCCCc1ccc(S(=O)(=O)Nc2ccc3nc(N)oc3c2)cc1`: the growth was 89.4%.
Turning to `COc1ccc2c(c1)CC[C@@H]1[C@@H]2CC[C@]2(C)C3C(=CC(COC(C)=O)C4C(=O)N(c5ccc(Cl)cc5)C(=O)C43)C[C@@H]12` (stereo not given in full), the growth is 90%.
Then `COC(=O)c1nc(-c2ccccc2)oc1S(=O)(=O)N1CCCC(C)C1` (stereo not given), with 56.3%; and `Fc1ccc(/C=C/[C@@H]2C[C@@H](F)CCO2)cc1`, with 99.9%.
Then `COc1ccc(Oc2ccc(/C=C/C(=O)c3ccc(OC)c(OC)c3)cc2)cc1`, with 86%; and `COc1cc(N2C(=O)[C@H](Cl)C2c2ccc(SC)cc2)cc(OC)c1OC` (stereo not given in full), with 1.22% (active); and `O=S(=O)(Nc1cc(F)cc(F)c1)c1ccc(-c2cnc(C3CC3)o2)cc1`, with 4.44% (active).
In the case of `Cc1ccc(NC(=O)c2sc3nc(C)c(C(O)c4ccccc4)cc3c2N)cc1` (stereo not given), the growth is 9.15% (active).
Turning to `N=C(N)c1ccc(-c2ccc(-c3ccccc3)o2)o1`, the growth is 4.83% (active).
Then `Cc1cc(O)c(=O)cc2c1C[C@H]1CC(C)(C)/C=C/C[C@]3(C)Oc4cc(=O)c(O)cc(C)c4C[C@H]3C[C@H](O)[C@@]1(C)O2`, with 7.77% (active); and `CC(=O)O[C@H]1CC[C@]2(C)[C@H]3CC=C4[C@@H]5CC(C)(C)CC[C@]5(C(=O)N5CCN(CCC#N)CC5)CC[C@@]4(C)[C@]3(C)CC[C@H]2C1(C)C`, with 12.4%.
Turning to `CCN(CC)CCCC(Cc1ccccc1)Nc1c2ccc(Cl)cc2nc2ccc(OC)cc12` (stereo not given), the growth is 16.3%.
Then `O=C(/C=C/c1ccco1)Nc1ncc(Cc2cc(Cl)ccc2Cl)s1`, with 9.68% (active); and `N#Cc1ccc(/C=C/c2cn(-c3ccccc3)nc2-c2cccc([N+](=O)[O-])c2)cc1`, with 53.2%; and `COC1C(O)CC(OC2CC(OC3CC(O[C@@H]4C(=O)c5c(cc6cc(OC7CC(OC8CC(O)C(O)C(C)O8)C(O)C(C)O7)c(C)c(O)c6c5O)CC4[C@H](OC)[C@@H](O)C(C)=O)OC(C)C3O)OC(C)C2O)OC1C` (stereo not given in full), with -16.9% (active).
Regarding `O=C(NCCCCO)c1cncnc1Nc1ccc2c(ccn2Cc2cccc(F)c2)c1`, the growth was 99.9%.
On to `CC(C)(C)c1ccc(C(=O)N/N=C/c2ccc(O)cc2O)cc1`, for which the growth is 26.4%.
Then `COc1cc(/C=N/NC(=O)c2ccc(-n3cc(-c4ccccc4)nn3)cc2)cc(OC)c1OC`, with 47.8%; and `Fc1cccc(CNc2c3ccccc3nc3ccccc23)c1`, with 14.3%; and `Cc1ccc2c(c1)nc(C)n2-c1ncnc2c1CC(C)c1cc(O)ccc1N2C` (stereo not given), with 36.8%.
Then `CN(C)C1CN(C(=O)c2cc(-c3ccc4ncnc(N5CCc6cc(F)c(Cl)cc65)c4c3)cnc2N)C1`, with 14.8%; and `C=C1SC(=Nc2ccccc2Cl)N(C(=O)c2sc3ccccc3c2Cl)C1(C)C`, with 61.6%.
For `CN(C)CCn1c(=O)c2ccccc2n2nc3ccccc3c12` the value was 78.9%; for `COc1ccc(/C=C(/C(=O)N2CCNCC2)c2cc(OC)c(OC)c(OC)c2)cc1O`, 88.1%.
For the molecule `CC/C(=C(\c1ccc(Cl)cc1)c1ccc(OCCN2CCCCC2)cc1)c1ccc(O)cc1`, the growth is -37.2% (active).
As for `Cc1cccc(NC(=O)N/C(N)=N/c2nc3ccccc3s2)c1`, the growth is 11.3%.
Turning to `N#Cc1c(-c2ccccc2)nc2c(c(-c3ccc(Cl)cc3)nn2-c2ccccc2)c1-c1ccc([N+](=O)[O-])cc1`, the growth is 93.5%.
In the case of `Cc1c(O)cc(-c2cnc(N/N=C/c3ccccc3)s2)c(O)c1C`, the growth is 104%.
On to `CNCC[C@H](Oc1cccc2ccccc12)c1cccs1`, for which the growth was 71.8%.
Take `Cc1c2cnccc2c(C)c2c1c1cc(CO)ccc1n2C`: the growth was -16.3% (active).
In the case of `O=C(CCCCCCCC(=O)N1CCCCC1)N1CCCCC1`, the growth is 106%.
With `Nc1cc(C(=O)O)cc(-n2c(O)c(C=C3N=c4ccccc4=N3)sc2=S)c1`, the growth is 108%.
Then `[N-]=[N+]=NCC1OC(n2cnc3c(NC(=O)Nc4ccccc4)ncnc32)C2OC(=O)CC12` (stereo not given), with 109%; and `C=C(C)[C@@H]1CC[C@]2(C)[C@H](C=CC3=C4C[C@@](C)(CO)CC[C@]4(C)CC[C@]32C)[C@@]1(C)CCCN`, with -38.7% (active).
As to `COc1cc2c3c(c4c5ccccc5[nH]c4c2c(OC)c1OC)C(=O)N(CCN1CCCCC1)C3=O`, the growth is -39.6% (active).
As for `O=C1Nc2ccc(Cl)cc2/C1=C/c1ccc[nH]1`, the growth was 107%.
Consider `COC(=O)/C(CCC=C(C)C)=C1\[C@@H](OC(C)=O)C[C@@]2(C)[C@H]1C/C(=N/O)[C@H]1[C@@]3(C)CC/C(=N\O)[C@@H](C)[C@@H]3CC[C@@]12C`, for which the growth was 107%.
Then `O=C(/C=C/C12c3ccccc3C(c3ccccc31)C1C(=O)NC(=O)C12)c1ccco1` (stereo not given), with 13.1%; and `CCN1C(=O)N(CC)C2C1NN=c1s/c(=C\c3ccc(OC)cc3)c(=O)n12` (stereo not given), with 3.44% (active); and `CSc1nc(-c2ccco2)c(C#N)c(=O)n1C`, with 113%.
